DAX1 inh-1: NR0B1 (DAX1) inhibition | P51843 | inhibition, % at 6.75 µM | 340,000 compounds, 0.99% hits | HEK293 Gal4-DAX1 luciferase reporter, luminescence | AID 504766;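 active means inhibition above the mean over all tested compounds plus 3 SD, cut at about 4.2% in these data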;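 further: 0% = DAX1-transfected cells with DMSO and 100% = empty-vector control cells with DMSO; inhibition shows as a rise in luminescence from relieved DAX1 repression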
Target sequence (P51843 207-470 limits assumed): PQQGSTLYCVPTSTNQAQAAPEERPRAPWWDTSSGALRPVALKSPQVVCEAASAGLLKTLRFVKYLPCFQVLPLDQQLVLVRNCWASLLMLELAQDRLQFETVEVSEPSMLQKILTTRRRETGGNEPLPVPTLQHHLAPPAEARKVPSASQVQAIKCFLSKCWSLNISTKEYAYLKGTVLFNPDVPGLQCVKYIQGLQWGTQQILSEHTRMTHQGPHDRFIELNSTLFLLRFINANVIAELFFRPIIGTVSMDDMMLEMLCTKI
hgDAF-12 ag: hgDAF-12 agonism, primary luciferase screen; HEK293 GAL4-hgDAF12 UAS-luciferase reporter, agonist luminescence; normalized to butyrate control; activation, % at 6.8 µM; 370,000 compounds, 1.8% hits;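 active means activation above a cutoff set at the mean of all screened compounds plus 3 SD, cut at about 10% in these data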;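 further: 0% = DMSO wells and 100% = sodium butyrate wells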
DAX1 inh-2: DAX1 (NR0B1) inhibition, primary screen. HEK293T StAR-luciferase reporter, SF-1/DAX-1 repression relief. inhibition, % at 6.8 µM. 370,000 compounds, 1.1% hits. AID 652010;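 active means inhibition above the mean over all tested compounds plus 3 SD, cut at about 3.6% in these data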;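 further: 0% = DAX-1 cells with DMSO and 100% = cells lacking DAX-1 with DMSO; higher inhibition means more luminescence from relief of DAX-1 repression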
hcDAF-12 act: H. contortus DAF-12 activation, primary screen. HEK293 hcDAF-12 lit1-tk-luc reporter, luminescence; 0% DMSO, 100% Δ7-dafachronic acid. activation, % at 6.8 µM. 370,000 compounds, 1.4% hits. AID 652067;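 active means activation above the mean of all tested compounds plus 3 SD, cut at about 5.5% in these data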;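 further: 100% = response to 3 µM Δ7-dafachronic acid high control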
ssDAF12 agonist: activators of S. stercoralis DAF-12 nuclear receptor; HEK293 ssDAF-12/GRIP1 lit1-tk-luc reporter, luminescence; % of 3 µM dafachronic acid response; activation, % at 6.8 µM; 370,000 compounds, 1% hits; AID 652126;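 active means activation above the mean over all tested compounds plus 3 SD, cut at about 0.9% in these data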;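 further: 0% = DMSO-only wells and 100% = 3 µM delta7-dafachronic acid wells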
The depositor's hits bear a star. In the library only some 4.1% were active in any assay of this set; here they are far more common.

What do the screens show for `CC(=O)Nc1ccc(S(=O)(=O)NCC2CCN(C(=O)C(=O)c3cccs3)CC2)cc1`?
hgDAF-12 ag: 1; DAX1 inh-2: -1; hcDAF-12 act: 0; ssDAF12 agonist: 0

How did CC(=O)Cn1cnc2sc(-c3ccccc3)cc2c1=O do in these assays?
DAX1 inh-1: 1; hgDAF-12 ag: 11*; DAX1 inh-2: 2; hcDAF-12 act: 3; ssDAF12 agonist: -1

Results for O=C(Nc1ccccc1C(=O)Nc1ccc(Br)cn1)c1ccccc1Cl ?
DAX1 inh-1: -1; hgDAF-12 ag: 1; DAX1 inh-2: -1; hcDAF-12 act: -2; ssDAF12 agonist: -2

How did O=C(COC(=O)c1ccc(Cl)c([N+](=O)[O-])c1)Nc1ccccc1OC(F)F do in these assays?
DAX1 inh-1: 4.7*; hgDAF-12 ag: 1; DAX1 inh-2: 0; hcDAF-12 act: 2; ssDAF12 agonist: -1

Results for O=C1/C(=C\c2ccc3ccccc3c2)CCCc2ccccc21 ?
DAX1 inh-1: 3; hgDAF-12 ag: 10; DAX1 inh-2: 3; hcDAF-12 act: 5; ssDAF12 agonist: 0

Results for CC(C)(C)OC(=O)COc1ccc(/C=N/NC(=O)CN2CCCCC2)cc1 ?
DAX1 inh-1: 1; hgDAF-12 ag: 13*; DAX1 inh-2: 1; hcDAF-12 act: 0; ssDAF12 agonist: -1

Results for Cc1ccc2c(c1)Oc1ccc(NC(=O)CCl)cc1C(=O)N2 ?
DAX1 inh-1: -4; hgDAF-12 ag: -12; DAX1 inh-2: -4; hcDAF-12 act: -6; ssDAF12 agonist: -1

What do the screens show for `NC(=O)c1c(NC(=O)c2ccc([N+](=O)[O-])o2)sc2c1CCCC2`?
DAX1 inh-1: 0; hgDAF-12 ag: 1; DAX1 inh-2: 0; hcDAF-12 act: 4; ssDAF12 agonist: 2.0*

Results for CCSc1nnc(NC(=O)c2cccc(OCc3c(C)noc3C)c2)s1 ?
DAX1 inh-1: -2; hgDAF-12 ag: 2; DAX1 inh-2: 0; hcDAF-12 act: -2; ssDAF12 agonist: -2

Results for COc1ccc(Cn2c(=N)c(C(=O)NCC3CCCO3)cc3c(=O)n4ccccc4nc32)cc1 (stereo unspecified) ?
DAX1 inh-1: 1; hgDAF-12 ag: 7; DAX1 inh-2: -1; hcDAF-12 act: 5.7*; ssDAF12 agonist: -1

Results for O=C(NC(=S)NCC1CCCO1)c1ccccc1Br (stereo unspecified) ?
DAX1 inh-1: 0; hgDAF-12 ag: 1; DAX1 inh-2: 0; hcDAF-12 act: -1; ssDAF12 agonist: -1

How did CCn1c(=O)c2cc(C(=O)NCC(OC)OC)sc2c2ccccc21 do in these assays?
DAX1 inh-1: 6.2*; hgDAF-12 ag: -2; DAX1 inh-2: 0; hcDAF-12 act: -2; ssDAF12 agonist: -1

Results for CC(C)(C)OC(=O)NCCc1ccccc1/C=C/S(=O)(=O)NCc1ccccc1 ?
hgDAF-12 ag: 1; DAX1 inh-2: -2; hcDAF-12 act: -2; ssDAF12 agonist: -1

Results for Cc1cc(NC(=O)Nc2ccc(Cl)cc2)no1 ?
DAX1 inh-1: 4.8*; hgDAF-12 ag: 2; DAX1 inh-2: 1; hcDAF-12 act: 2; ssDAF12 agonist: -1

Results for O=C(O)C1(c2ccccc2)CCN(S(=O)(=O)c2ccccc2)CC1 ?
DAX1 inh-1: 0; hgDAF-12 ag: 0; DAX1 inh-2: 0; hcDAF-12 act: 0; ssDAF12 agonist: 1.0*

How did Clc1cccc(Cc2c(-c3cccc(Cl)c3)nc3c4ccccc4ccn23)c1 do in these assays?
hgDAF-12 ag: 3; DAX1 inh-2: 1; hcDAF-12 act: 4; ssDAF12 agonist: 1.1*

Results for Cc1sc(NC(=O)c2ccco2)c(CN2CCCCC2)c1C ?
DAX1 inh-1: 0; hgDAF-12 ag: 4; DAX1 inh-2: 0; hcDAF-12 act: -1; ssDAF12 agonist: -1

How did CC(=O)Nc1ccccc1C(F)(F)F do in these assays?
DAX1 inh-1: 4.3*; hgDAF-12 ag: 1; DAX1 inh-2: 0; hcDAF-12 act: 0; ssDAF12 agonist: -1

What do the screens show for `O=C(O)c1ccc(-c2nc(-c3ccc(Cl)cc3Cl)cs2)cc1`?
DAX1 inh-1: 2; hgDAF-12 ag: 9; DAX1 inh-2: 1; hcDAF-12 act: 0; ssDAF12 agonist: 0

How did Cc1ccc(S(=O)(=O)N2CCN(C(=O)COC(=O)COc3ccc(Cl)cc3)CC2)c(C)c1 do in these assays?
DAX1 inh-1: 4.8*; hgDAF-12 ag: -1; DAX1 inh-2: 0; hcDAF-12 act: 0; ssDAF12 agonist: -1

How did O=[N+]([O-])c1ccc(N/N=C/c2cccs2)nc1 do in these assays?
DAX1 inh-1: 6.0*; hgDAF-12 ag: 11*; DAX1 inh-2: 1; hcDAF-12 act: 3; ssDAF12 agonist: -1

Results for O=S1(=O)c2c(NCc3ccco3)cccc2Oc2ccccc2CN1Cc1cn(Cc2ccc(F)cc2)nn1 ?
hgDAF-12 ag: -2; DAX1 inh-2: 0; hcDAF-12 act: -2; ssDAF12 agonist: -2

What do the screens show for `CC1CCc2nc(NC(=O)C3CCCO3)sc2C1` (stereo unspecified)?
DAX1 inh-1: 1; hgDAF-12 ag: 12*; DAX1 inh-2: 3.7*; hcDAF-12 act: 6.5*; ssDAF12 agonist: 1

Results for Cc1nn(-c2ccccc2)c2c1C(c1ccc(F)cc1F)C(C#N)=C(N)O2 (stereo unspecified) ?
DAX1 inh-1: 0; hgDAF-12 ag: -2; DAX1 inh-2: 0; hcDAF-12 act: 0; ssDAF12 agonist: -1

How did Cc1cc(C)cc(NC(=O)N2CCC(c3nc4ccc(Cl)cc4[nH]3)CC2)c1 do in these assays?
hgDAF-12 ag: 0; DAX1 inh-2: -1; hcDAF-12 act: -1; ssDAF12 agonist: -1

What do the screens show for `C/C(=N\NC(=O)c1cccc([N+](=O)[O-])c1)c1ccncc1`?
DAX1 inh-1: -2; hgDAF-12 ag: 4; DAX1 inh-2: -1; hcDAF-12 act: 1; ssDAF12 agonist: 0

What do the screens show for `CC(C)(C)c1ccc(C(=O)NCC(=O)N2CCCC2)cc1`?
DAX1 inh-1: 0; hgDAF-12 ag: 2; DAX1 inh-2: 1; hcDAF-12 act: 2; ssDAF12 agonist: -1

How did O=C(CNS(=O)(=O)c1cccs1)N1CCN(c2ncccn2)CC1 do in these assays?
hgDAF-12 ag: 4; DAX1 inh-2: 0; hcDAF-12 act: -2; ssDAF12 agonist: -1

How did CC(=O)Oc1ccc(/C=C2/Oc3ccccc3C2=O)cc1 do in these assays?
DAX1 inh-1: 5.3*; hgDAF-12 ag: 1; DAX1 inh-2: 0; hcDAF-12 act: 1; ssDAF12 agonist: -1

How did O=c1[nH]ncn1-c1ccc(Br)cc1 do in these assays?
DAX1 inh-1: 5.2*; hgDAF-12 ag: -2; DAX1 inh-2: 0; hcDAF-12 act: -1; ssDAF12 agonist: -1

What do the screens show for `COc1ccc2nc(-c3ccccc3)[nH]c2c1`?
DAX1 inh-1: 1; hgDAF-12 ag: 13*; DAX1 inh-2: 4; hcDAF-12 act: 5; ssDAF12 agonist: 0

Screens (PubChem BioAssay)
